# Measurements reported in the supplement of paper PMC9694430.
# Values joined by “and” are separate entries in the source; they are usually repeats but may differ in a detail not shown here. Identical values can stand only once.
# Legend:
# Assay in all cases: thermal shift delta Tm vs DMSO control; higher = stronger stabilization (binding)
# Settings in all cases: 12.5 µM; protein concentration 2 µM
# LOC_OS01G57100-cb003 = tested on: LOC_OS01G57100-cb003
# Procedure, shortened: (§1)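 Rice kinase domain constructs were expressed in E. coli, purified, and tested by differential scanning fluorimetry with compound added in DMSO. Each well of a 96-well plate held 19.5 μl of 2 μM kinase in 100 mM potassium phosphate pH 7.5, 150 mM NaCl, 10% glycerol and 5 × SYPRO Orange, and fluorescence was read from 25°C to 95°C at 0.05°C/s. The melting temperature shift is the mean of triplicates, taken against protein with DMSO alone after Boltzmann fitting.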
# LOC_OS01G60330-cb001 = tested on: LOC_OS01G60330-cb001
# Procedure, shortened: as §1
# LOC_OS01G60700-cb002 = tested on: LOC_OS01G60700-cb002
# Procedure, shortened: as §1
# LOC_OS01G63280-cb003 = tested on: LOC_OS01G63280-cb003
# Procedure, shortened: as §1
# LOC_OS01G67340-cb003 = tested on: LOC_OS01G67340-cb003
# Procedure, shortened: as §1
# LOC_OS01G70970-cb002 = tested on: LOC_OS01G70970-cb002
# Procedure, shortened: as §1
# LOC_OS02G07810-cb001 = tested on: LOC_OS02G07810-cb001
# Procedure, shortened: as §1
# LOC_OS02G08530-cb003 = tested on: LOC_OS02G08530-cb003
# Procedure, shortened: as §1
# LOC_OS02G14120-cb001 = tested on: LOC_OS02G14120-cb001
# Procedure, shortened: as §1
# LOC_OS02G17970-cb001 = tested on: LOC_OS02G17970-cb001
# Procedure, shortened: as §1
# LOC_OS02G45750-cb003 = tested on: LOC_OS02G45750-cb003
# Procedure, shortened: as §1
# LOC_OS02G54510-cb004 = tested on: LOC_OS02G54510-cb004
# Procedure, shortened: as §1
# LOC_OS03G04050-cb001 = tested on: LOC_OS03G04050-cb001
# Procedure, shortened: as §1
# LOC_OS03G12390-cb001 = tested on: LOC_OS03G12390-cb001
# Procedure, shortened: as §1
# LOC_OS03G27990-cb004 = tested on: LOC_OS03G27990-cb004
# Procedure, shortened: as §1
# LOC_OS03G50450-cb001 = tested on: LOC_OS03G50450-cb001
# Procedure, shortened: as §1
# LOC_OS03G50810-cb003 = tested on: LOC_OS03G50810-cb003
# Procedure, shortened: as §1
# LOC_OS04G35114-cb001 = tested on: LOC_OS04G35114-cb001
# Procedure, shortened: as §1
# LOC_OS04G38480-cb003 = tested on: T1, LOC_OS04G38480-cb003
# T1 sequence (whole entry): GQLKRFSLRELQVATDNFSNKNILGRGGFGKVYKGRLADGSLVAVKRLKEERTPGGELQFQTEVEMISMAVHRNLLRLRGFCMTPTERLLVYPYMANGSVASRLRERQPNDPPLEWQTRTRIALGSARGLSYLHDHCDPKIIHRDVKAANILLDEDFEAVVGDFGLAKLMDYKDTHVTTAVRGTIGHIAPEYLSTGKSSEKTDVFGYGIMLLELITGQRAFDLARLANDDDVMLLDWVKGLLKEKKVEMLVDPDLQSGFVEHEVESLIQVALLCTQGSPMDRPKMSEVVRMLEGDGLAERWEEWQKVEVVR
# Procedure, shortened: as §1
# LOC_OS04G41100-cb001 = tested on: T2, LOC_OS04G41100-cb001
# T2 sequence (whole entry): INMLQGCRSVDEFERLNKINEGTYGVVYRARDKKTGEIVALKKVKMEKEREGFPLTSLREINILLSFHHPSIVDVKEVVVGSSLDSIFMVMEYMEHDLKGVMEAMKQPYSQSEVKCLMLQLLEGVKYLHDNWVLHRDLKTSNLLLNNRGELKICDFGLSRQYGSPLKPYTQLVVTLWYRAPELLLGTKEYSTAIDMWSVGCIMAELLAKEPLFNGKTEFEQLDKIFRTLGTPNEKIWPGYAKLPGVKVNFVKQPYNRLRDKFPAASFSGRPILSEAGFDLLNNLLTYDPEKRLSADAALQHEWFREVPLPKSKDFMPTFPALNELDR
# Procedure, shortened: as §1
SMILES,thermal shift delta Tm (LOC_OS01G57100-cb003),thermal shift delta Tm (LOC_OS01G60330-cb001),thermal shift delta Tm (LOC_OS01G60700-cb002),thermal shift delta Tm (LOC_OS01G63280-cb003),thermal shift delta Tm (LOC_OS01G67340-cb003),thermal shift delta Tm (LOC_OS01G70970-cb002),thermal shift delta Tm (LOC_OS02G07810-cb001),thermal shift delta Tm (LOC_OS02G08530-cb003),thermal shift delta Tm (LOC_OS02G14120-cb001),thermal shift delta Tm (LOC_OS02G17970-cb001),thermal shift delta Tm (LOC_OS02G45750-cb003),thermal shift delta Tm (LOC_OS02G54510-cb004),thermal shift delta Tm (LOC_OS03G04050-cb001),thermal shift delta Tm (LOC_OS03G12390-cb001),thermal shift delta Tm (LOC_OS03G27990-cb004),thermal shift delta Tm (LOC_OS03G50450-cb001),thermal shift delta Tm (LOC_OS03G50810-cb003),thermal shift delta Tm (LOC_OS04G35114-cb001),thermal shift delta Tm (LOC_OS04G38480-cb003),thermal shift delta Tm (LOC_OS04G41100-cb001)
CCCNC(=O)Nc1ccc(Oc2ncnc3cc(OC)c(OC)cc23)cc1Cl,0.3 °C,0.97 °C,-0.2 °C,0.14 °C,-0.13 °C,-0.25 °C,0.93 °C,1.15 °C,-0.1 °C,0.04 °C,-0.23 °C,-0.21 °C,-0.21 °C,0.74 °C,-0.33 °C,-0.08 °C,0.49 °C,0.48 °C,-0.17 °C,-0.34 °C
CC(C)(C)c1nc(-c2cccc(NS(=O)(=O)c3c(F)cccc3F)c2F)c(-c2ccnc(N)n2)s1,2.01 °C,7.29 °C,1.89 °C,19.8 °C,1.21 °C,3.43 °C,1.44 °C,1.92 °C,3.94 °C,1.55 °C,2.7 °C,2.41 °C,0.43 °C,0.52 °C,0.49 °C,1.42 °C,1.63 °C,2.09 °C,2.46 °C,2.47 °C
COc1cc2nccc(Oc3ccc(NC(=O)Nc4cc(C)on4)c(Cl)c3)c2cc1OC [Tivozanib (AV-951)],1.99 °C,1.29 °C,0.04 °C,1.3 °C,0.1 °C,0.66 °C,0.91 °C,1.02 °C,6.58 °C,0.14 °C,2.56 °C,3.55 °C,0.02 °C,1.3 °C,0.02 °C,-0.03 °C,2.67 °C,3.47 °C,4.03 °C,0.72 °C
CCCCNc1ncc2c(-c3ccc(CN4CCN(C)CC4)cc3)cn([C@H]3CC[C@H](O)CC3)c2n1,3.5 °C,14.9 °C,0.56 °C,0.95 °C,10.1 °C,8.18 °C,-0.25 °C,5.26 °C,12.2 °C,-0.42 °C,18.4 °C,0.6 °C,0.12 °C,8.3 °C,10.8 °C,6.64 °C,10.5 °C,12.3 °C,4.63 °C,0.42 °C
Cc1ccc(NC(=O)c2ccc(CN3CCN(C)CC3)cc2)cc1Nc1nc(-c2cccnc2)cs1 [Masitinib (AB1010)],0.04 °C,1.59 °C,0.59 °C,0.19 °C,-0.46 °C,0.24 °C,0.34 °C,0.9 °C,0.12 °C,0.55 °C,0.39 °C,0.33 °C,0.47 °C,0.28 °C,0.29 °C,0.58 °C,0.26 °C,0.04 °C,0.69 °C,0.53 °C
Cc1c(NC(=O)c2ccc(C(C)(C)C)cc2)cccc1-c1cn(C)c(=O)c(Nc2ccc(C(=O)N3CCOCC3)cc2)n1,1.59 °C,0.51 °C,1.36 °C,0.36 °C,-0.03 °C,0.22 °C,0.9 °C,0.31 °C,0 °C,0.66 °C,1.07 °C,0.28 °C,0.82 °C,1.85 °C,0.51 °C,0.69 °C,0.7 °C,0.72 °C,0.87 °C,0.43 °C
CNC(=O)c1ccc(-c2cnc3ncc(Cc4ccc5ncccc5c4)n3n2)cc1F,0.49 °C,-0.8 °C,0.39 °C,0.07 °C,0.32 °C,-0.18 °C,0.83 °C,0.3 °C,-0.02 °C,0.26 °C,0.61 °C,0.23 °C,0.48 °C,-0.1 °C,0.21 °C,0.36 °C,0.27 °C,0.19 °C,2.02 °C,0.27 °C
O=C(NC1CCNCC1)c1n[nH]cc1NC(=O)c1c(Cl)cccc1Cl,0.75 °C and 1.2 °C,0.78 °C and 1.25 °C,0.49 °C and 1.4 °C,0.02 °C and 0.4 °C,-0.21 °C and 0.3 °C,0.28 °C and 0.16 °C,0.48 °C and 1.2 °C,0.49 °C and 0.58 °C,-0.32 °C and 0.19 °C,0.23 °C and 1.28 °C,0.66 °C and 1.33 °C,0.11 °C and 0.36 °C,0.15 °C and 0.29 °C,0.1 °C and 0.19 °C,0.04 °C and 0.36 °C,0.11 °C and 0.36 °C,0.29 °C and 0.51 °C,0.48 °C and 0.71 °C,0.07 °C and 1.75 °C,7.15 °C and 7.57 °C
"Nc1cc(C(F)(F)F)c(-c2cc(N3CCOCC3)nc(N3CCOCC3)n2)cn1 [Buparlisib (BKM120, NVP-BKM120)]",2.16 °C,0.57 °C,1.2 °C,0.16 °C,0.47 °C,0.27 °C,1.48 °C,0.84 °C,0.46 °C,0.37 °C,0.32 °C,-0.07 °C,0.3 °C,-0.03 °C,0.23 °C,0.11 °C,0.38 °C,0.31 °C,0.85 °C,0.22 °C
Cn1cc(/C=C2\C(=O)Nc3cccnc32)c2ccccc21,1.08 °C,12.1 °C,1.27 °C,0.58 °C,2.54 °C,4.16 °C,1.32 °C,4.2 °C,3.15 °C,1.08 °C,11.3 °C,0.63 °C,0.83 °C,3.11 °C,1.64 °C,4 °C,3.46 °C,6.79 °C,3.05 °C,0.74 °C
C=CC(=O)N1CCC[C@@H](n2nc(-c3ccc(Oc4ccccc4)cc3)c3c(N)ncnc32)C1,1.42 °C,1.09 °C,0.54 °C,3.76 °C,-0.23 °C,1.12 °C,0.96 °C,1.16 °C,0.34 °C,0.6 °C,1.46 °C,1.25 °C,0.88 °C,0.1 °C,0.51 °C,1.39 °C,1.07 °C,3.03 °C,1.2 °C,0.37 °C
